46 molecules from ChEMBL document CHEMBL3988442, “University of Dundee, Small-Polar-MMV Screening Library” (2021) can be followed below.

Hit rate of the full screen: of about 69,000 compounds, about 1,000 (1.4%) showed an effect of 50% or more. This excerpt belongs to a sample that is enriched for strong results.

The test system of this assay is Leishmania donovani. Nature of the assay: Leishmania intramacrophage assay. Format: functional, organism-based. Set-up: scale not given: in the data most compounds retested in dose-response had high values.

Turning to `CN1C(=O)C2(CCN(CC3CC3)CC2)c2ccccc21.O=C(O)C(F)(F)F`, the “Percent Effect” value (30 µM, 30.03 µM) is recorded as 16.21%. Turning to `CN(C)[C@@H]1CCN(C(=O)Cc2ccc(F)cc2)[C@H]1Cc1ccncc1.O=C(O)C(F)(F)F.O=C(O)C(F)(F)F`, for the setting “30.3 µM, […]”, the “Percent Effect” value is 29.68%.

In the case of `Cc1cccc(CN2CC[C@@H]3[C@@H]2CCN3C(=O)c2ccoc2C)n1.O=C(O)C(F)(F)F.O=C(O)C(F)(F)F`, the “Percent Effect” value (30.3 µM, […]) is 32.03%. The same measure, in the same setting: the result for `Cc1[nH]c(C2(N)CCCCC2)nc(=O)c1C.Cl` reads 27.19%; that for `Cc1cnc(C(=O)N2C[C@H]3CN(Cc4cccnc4)C[C@H]3C2)cn1.O=C(O)C(F)(F)F.O=C(O)C(F)(F)F`, 19.7%.

Turning to `Cc1noc(C)c1CN1C[C@@H]2C[C@H](C(=O)NCC3CC3)N(C)[C@@H]2C1.O=C(O)C(F)(F)F.O=C(O)C(F)(F)F`, the “Percent Effect” value (30.3 µM, […]) was -4.016%. The same measure, in the same setting: under `CCN1CC2(CC1=O)CN(Cc1ccccn1)CCN(C(C)=O)C2.O=C(O)C(F)(F)F.O=C(O)C(F)(F)F` (stereo unspecified) stands 0.8966%. Still for that read-out and setting: under `O=C(O)C(F)(F)F.O=C(O)C(F)(F)F.c1ccc(CN2CC[C@H]3CO[C@H](CNc4ncccn4)[C@H]3C2)cc1` stands 8.127%. As for `O=C(O)C(F)(F)F.O=C(O)C(F)(F)F.c1cncc(COC[C@H]2CC[C@H]3[C@H](CCN3Cc3cccs3)O2)c1`, the “Percent Effect” value (30 µM, 30.03 µM) is given as 31.53%.

Take `O=C(O)C(F)(F)F.O=C(O)C(F)(F)F.c1cncc(COC[C@H]2CC[C@H]3[C@H](CCN3Cc3nccs3)O2)c1`: the “Percent Effect” value (30.3 µM, […]) amounted to 98.87%. As to `CN(C)C(=O)CN1CC[C@@H]2O[C@@H](COCc3cccnc3)CC[C@@H]21.O=C(O)C(F)(F)F.O=C(O)C(F)(F)F`, the “Percent Effect” value (30.3 µM, […]) is on record as 38.61%. For the molecule `COc1cc(CNC(C)Cn2cccn2)cc(Cl)c1OC.Cl` (stereo unspecified), under “30 µM”, the “Percent Effect” value amounted to 29.92%. For the molecule `Cc1cc(CN2C[C@@H]3COC[C@]3(CNC(=O)c3ccsc3)C2)no1.O=C(O)C(F)(F)F`, the “Percent Effect” value (30.3 µM, […]) is given as 18.56%. For the molecule `Cn1cc(CN2CCC3(CCCN3Cc3cccnc3)CC2)cn1.O=C(O)C(F)(F)F.O=C(O)C(F)(F)F.O=C(O)C(F)(F)F`, the “Percent Effect” value (30.3 µM, […]) is reported as 63.2%.

As for `Cn1cc(N2CCC3(CCN(Cc4cccnc4)C3)C2=O)cn1.O=C(O)C(F)(F)F.O=C(O)C(F)(F)F` (stereo unspecified), under “30 µM, 30.03 µM”, the “Percent Effect” value is on record as -14.07%. `O=C(O)C(F)(F)F.O=C(c1ccc[nH]1)N1CCC2(CCCN2Cc2cccnc2)CC1`: for the setting “30.3 µM, […]”, the “Percent Effect” value turned out to be 12.17%. Consider `COCCN1C[C@@H]2[C@@H](OC)CCN(C(=O)Cc3ccccc3)[C@@H]2C1.O=C(O)C(F)(F)F`, for which the “Percent Effect” value (30.3 µM, […]) turned out to be 35.25%. As for `COc1cc(C2SCC(=O)Nc3[nH]ncc32)cc2c1OCO2` (stereo unspecified), the “Percent Effect” value (30.3 µM, […]) was 1.862%.

As for `COc1cc(C2SCC(=O)Nc3[nH]ncc32)c(OC)c2c1OCO2` (stereo unspecified), the “Percent Effect” value (30.3 µM, […]) was found to be 8.87%. On the same count and under the same terms, the result for `COc1cc(C2SCC(=O)Nc3[nH]ncc32)cc(OC)c1OC` (stereo unspecified) reads 56.1%; that for `Cc1nc(CO[C@@H]2CN(Cc3cccnc3)[C@@H]3COC[C@@H]32)cs1.O=C(O)C(F)(F)F.O=C(O)C(F)(F)F`, 21.07%; that for `c1ccc(CN2C[C@@H]3OCCN(c4cccnc4)[C@@H]3C2)nc1`, 55.81%.

As to `Fc1ccccc1CN1C[C@@H]2OCCN(c3ncccn3)[C@@H]2C1`, for the setting “30.3 µM, […]”, the “Percent Effect” value was 15.52%.

Take `CCCN1CC[C@@H]2OC[C@H](C(=O)Nc3cccnc3)C[C@@H]2C1.O=C(O)C(F)(F)F.O=C(O)C(F)(F)F`: the “Percent Effect” value (30.3 µM, […]) is listed as 21.37%. Same read-out and setting: under `Cc1ccc(C(=O)N2C[C@H](N3CCOCC3)[C@@H]3OCCC[C@@H]32)cn1.O=C(O)C(F)(F)F.O=C(O)C(F)(F)F` stands 2.104%. Same read-out and setting: the result for `CN(C)C[C@H]1C[C@@H]2CN(Cc3ccco3)C[C@@H]2O1.O=C(O)C(F)(F)F.O=C(O)C(F)(F)F` reads -9.327%; that for `Cc1cccc(CN2CCN3C[C@H](Oc4cncnc4)C[C@H]3C2)n1.O=C(O)C(F)(F)F.O=C(O)C(F)(F)F`, 42.71%. Consider `Cl.Cl.c1cncc(COC[C@@H]2CCC[C@@]23CNCCO3)c1`, for which the “Percent Effect” value (30.3 µM, […]) was found to be 73.99%. Still for that read-out and setting: the result for `O=C(O)C(F)(F)F.O=C(O)C(F)(F)F.O=C(O)C(F)(F)F.O=C1C[C@@H]2[C@H](CCN2Cc2ccccn2)N1Cc1ccncc1` reads 27.44%; that for `COc1ccnc(N2C[C@@H]3CC[C@H](C2)N(CC2CC2)C3)n1`, 37.63%. `CCN1C[C@H]2[C@@H](C1)N(S(=O)(=O)c1cccnc1)CC[C@H]2OC.O=C(O)C(F)(F)F.O=C(O)C(F)(F)F`: the “Percent Effect” value (30 µM, 30.03 µM) came out at -25.11%. For the molecule `O=C(O)C(F)(F)F.O=C(O)C(F)(F)F.O=C(O)C(F)(F)F.c1ccc(CN2C[C@@H]3OCCN(c4ncccn4)[C@@H]3C2)nc1`, under “30 µM, 30.03 µM”, the “Percent Effect” value is given as -0.09782%. Turning to `CN(C)c1nccc(N2CCO[C@H]3CN(Cc4ccsc4)C[C@H]32)n1.O=C(O)C(F)(F)F`, the “Percent Effect” value (30 µM, 30.03 µM) is reported as 28.84%. As to `COCCN1C[C@@H]2COC[C@@H](CC(=O)NCc3cccnc3)[C@@H]2C1.O=C(O)C(F)(F)F.O=C(O)C(F)(F)F`, under “30.3 µM, […]”, the “Percent Effect” value is 44.79%. The same measure, in the same setting: under `CC(C)NC(=O)[C@@H]1C[C@H]2NCC[C@H]2O1.Cl` stands 56.79%.

Take `Cc1noc(C)c1CN1C[C@@H]2CC(F)(F)C[C@@H]2C1.O=C(O)C(F)(F)F`: the “Percent Effect” value (30.3 µM, […]) came to 4.682%.

Regarding `O=C(N[C@@H]1CN[C@@H]2CCCO[C@@H]21)c1cscn1.O=C(O)C(F)(F)F`, under “30.3 µM, […]”, the “Percent Effect” value is listed as 4.147%. Turning to `Fc1cccnc1O[C@@H]1CN(Cc2ccco2)[C@@H]2CCCO[C@@H]21.O=C(O)C(F)(F)F.O=C(O)C(F)(F)F`, the “Percent Effect” value (30.3 µM, […]) is listed as 0.2133%.

With `COc1ncccc1CN1C[C@H]2CCN(c3ncccn3)C[C@H]2C1.O=C(O)C(F)(F)F`, the “Percent Effect” value (30.3 µM, […]) is 28.82%. As to `CC(N)Cc1ccccc1Sc1ccccc1.O=C(O)/C=C\C(=O)O` (stereo unspecified), the “Percent Effect” value (30.3 µM, […]) was 100.2%. For the molecule `O=C(O)C(F)(F)F.O=C(O)C(F)(F)F.c1cnc(N2CCCC3(CCN(CC4CC4)C3)C2)nc1` (stereo unspecified), the “Percent Effect” value (30.3 µM, […]) worked out at 29.01%. As for `CC(C)(CNc1ccc(C#N)c(C(F)(F)F)c1)C(N)=O`, for the setting “30.3 µM, […]”, the “Percent Effect” value is reported as 20.21%.

For the molecule `COc1ccccc1CC(=O)N1C[C@H]2CC[C@@H]1CN(Cc1cscn1)C2`, where the note is “30.3 µM, […]”, the “Percent Effect” value is reported as -17.19%. The same measure, in the same setting: under `CC(C)NC(=O)c1ccc2c(c1)C1(CCN(C)CC1)C(=O)N2.O=C(O)C(F)(F)F` stands 1.546%; under `O=C(O)C(F)(F)F.O=C(O)C(F)(F)F.c1cncc(COC[C@@H]2CCC[C@]23CNCCO3)c1`, 27.95%.

Turning to `Cl.NC(=O)N1CC2(CCNCC2)c2cc(Cl)ccc21`, the “Percent Effect” value (30 µM, 30.03 µM) amounted to 2.936%.
